# From article PMC4336329 (PLoS ONE, 2015)
# The campaign covered roughly 310,000 compounds. About 14,000 (4.5%) showed an effect of 50% or more. Effects have a minus sign here. Shown is part of a subset that was picked to be rich in strong results.
# Target: human ether-à-go-go-related gene (hERG) potassium channel (human, UniProt Q12809)
# Assay: primary screen, population patch clamp on CHO cells stably expressing hERG; higher = less effect of the substance
# 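Further: peak tail current of the secondary pulse compared with the same well before compound.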
# Sequence of human ether-à-go-go-related gene (hERG) potassium channel (Q12809 whole entry, looked up): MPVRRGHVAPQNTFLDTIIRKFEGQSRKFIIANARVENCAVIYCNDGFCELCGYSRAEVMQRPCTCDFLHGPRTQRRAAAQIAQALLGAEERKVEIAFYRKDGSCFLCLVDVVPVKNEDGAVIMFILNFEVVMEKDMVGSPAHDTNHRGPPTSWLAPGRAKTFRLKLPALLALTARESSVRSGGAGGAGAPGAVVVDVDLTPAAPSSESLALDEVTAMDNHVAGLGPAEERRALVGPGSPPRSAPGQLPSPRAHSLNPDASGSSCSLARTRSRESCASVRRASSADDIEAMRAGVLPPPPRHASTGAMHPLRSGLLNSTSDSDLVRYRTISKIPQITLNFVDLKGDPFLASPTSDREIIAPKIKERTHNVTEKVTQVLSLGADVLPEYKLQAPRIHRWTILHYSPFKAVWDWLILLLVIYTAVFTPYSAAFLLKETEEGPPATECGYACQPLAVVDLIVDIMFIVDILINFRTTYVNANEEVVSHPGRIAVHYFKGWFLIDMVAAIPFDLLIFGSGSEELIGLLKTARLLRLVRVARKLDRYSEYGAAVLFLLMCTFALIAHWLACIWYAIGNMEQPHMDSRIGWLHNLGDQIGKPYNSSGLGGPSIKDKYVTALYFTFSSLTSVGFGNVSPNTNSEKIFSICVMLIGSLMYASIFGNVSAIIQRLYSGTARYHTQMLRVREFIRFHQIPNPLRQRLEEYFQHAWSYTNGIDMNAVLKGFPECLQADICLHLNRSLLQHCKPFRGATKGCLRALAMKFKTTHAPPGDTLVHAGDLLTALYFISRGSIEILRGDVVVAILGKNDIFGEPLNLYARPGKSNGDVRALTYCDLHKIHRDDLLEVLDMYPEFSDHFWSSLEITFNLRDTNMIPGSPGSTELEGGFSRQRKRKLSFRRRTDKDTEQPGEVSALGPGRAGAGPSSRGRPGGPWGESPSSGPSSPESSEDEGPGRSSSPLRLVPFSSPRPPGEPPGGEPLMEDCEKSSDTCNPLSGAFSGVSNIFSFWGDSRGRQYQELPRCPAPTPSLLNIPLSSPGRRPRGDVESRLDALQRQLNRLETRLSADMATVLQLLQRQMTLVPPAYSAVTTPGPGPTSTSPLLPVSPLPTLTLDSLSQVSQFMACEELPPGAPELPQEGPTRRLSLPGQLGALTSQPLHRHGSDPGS
row,SMILES,"hERG current change (%, negative = inhibition) at 10uM [%]"
1,O=C(Nc1ccc(NC(=O)c2cccs2)c(Cl)c1)c1ccco1,-39.4
2,CCOc1ccc2[nH]c3c(NCCN(CC)CC)ncnc3c2c1,-71.6
3,CCOc1ccc(-n2c(-c3ccc(OC)cc3)c[n+]3c2CCCCC3)cc1.[Br-],-76
4,CC(C)C(CCN1C(=O)CCC1=O)C1CCOC(C)(C)C1 (centres unmarked),4.36
5,CC1CCN(c2ccc3nnc(CCC(=O)N4CCN(c5ccccc5F)CC4)n3n2)CC1,-62.6
6,Cc1ccc(C(=O)O/N=C(\N)Cc2cccs2)c(Cl)c1,0.558
7,CCc1cc(=O)oc2cc(OCC(=O)NCCCn3ccnc3)c(Cl)cc12,-28.5
8,CC1(c2ccccc2)NC(=O)N(CC(=O)N2CCN(S(=O)(=O)c3cccc([N+](=O)[O-])c3)CC2)C1=O (centres unmarked),5.57
9,COc1cccc(NC(=O)C2CCN(C(=O)[C@@H]3Cc4ccccc4CN3)CC2)c1,-48.1
10,COc1ccc(C2C(C#N)=C(C)NC3=C2S(=O)(=O)c2ccccc23)cc1 (centres unmarked),-38.6
11,Cc1ccc(NC(=O)c2nc(C)n(-c3ccc([N+](=O)[O-])cc3)n2)cc1,-32.2
12,CCOc1cc2[nH]c(=S)n(CCCN3CCCC3=O)c(=O)c2cc1OCC,-23.5
13,CCOC(=O)COn1c(=O)c(-c2ccc(OC)cc2)[n+]([O-])c2ccccc21,-1.13
14,O=C(CSc1nnc(-c2cnccn2)n1Cc1ccco1)c1ccccc1,-16.3
15,O=C(Nc1ccccc1N1CCCCC1)c1cccc([N+](=O)[O-])c1,9.03
16,O=Cc1c(NCc2ccccc2F)c2ccccc2[nH]c1=O,13.8
17,Cc1cccc(N2CCC(N3CCN(C4CCCCC4)C(CCO)C3)CC2)c1C (centres unmarked),-42.7
18,CCOC(=O)N1CCC(N2CC34C=CC(O3)C(C(=O)Nc3ccc(OCC)cc3)C4C2=O)CC1 (centres unmarked),-18.7
19,COc1ccc(N2CCN(C(=O)CCc3c[nH]c4ccccc34)CC2)cc1,-10.2
20,O=C(NCc1ccco1)C1CCN(C(=O)c2cc3sccc3n2Cc2ccc(Cl)cc2)CC1,-64.8
21,O=[N+]([O-])c1ccc(S(=O)(=O)NCCN2CCOCC2)cc1,11.2
22,O=C(Cc1c(F)cccc1Cl)NCCCn1ccnc1,-24.6
23,CC(NC1CCN(Cc2ccccc2)CC1)c1ccc(F)cc1 (centres unmarked),3.46
24,N#CC1=C(N)OC2=C(C(=O)CCC2)C12CCN(C(=O)OCc1ccccc1)CC2,-55.9

row,SMILES,"hERG current change (%, negative = inhibition) at 10uM [%]"
1,COC(=O)c1[nH]c2ccc(Br)cc2c1NC(=O)CN1CCCCC1CCO (centres unmarked),-2.6
2,COc1ccc(-c2nn(-c3ccccc3)cc2CNCc2cccnc2)c(F)c1,-28.1
3,CC1(C)C(=O)Nc2ccccc2N1C(=O)COC(=O)CSc1ccc(Cl)cc1,18.3
4,CCC1Oc2ccc(C)cc2N(CC(=O)NCc2cccc(OC)c2)C1=O (centres unmarked),-8.94
5,Cc1ccc(CSc2ccc(S(=O)(=O)N3CCOCC3)cn2)cc1,-10.2
6,COc1ccc(-n2c(Cc3cccn3C)nnc2SCC(=O)NCc2ccco2)cc1,-12.9
7,COCCCNC(=O)c1ccc2c(=O)n(Cc3ccccc3OC)c(=S)[nH]c2c1,6.43
8,CCOc1ccc(-c2c(C)n([O-])c3c([n+]2=O)CCCC3)cc1,-1.2
9,COc1ccc(-c2nn(C)c(=O)c3ccccc23)cc1NC(=O)Cn1nc(C)c2ccccc2c1=O,-57.5
10,COc1cc(/C=N/N2CCN(c3ccccc3)CC2)cc(OC)c1OC(C)=O,-39.4
11,O=C(OCC(=O)N1CCN(C(=O)c2ccco2)CC1)c1cc(-c2ccc(Cl)c(Cl)c2Cl)nc2ccccc12,2.88
12,COc1ccc2[nH]cc(C(=O)CCl)c2c1,8.92
13,O=C(CC12CC3CC(CC(C3)C1)C2)N1CCOCC1,-1.47
14,CCN1CCN(c2nc(Nc3cccc(C)c3)nc(N)c2[N+](=O)[O-])CC1,-70.2
15,CCOc1ccc(Br)cc1S(=O)(=O)N1CCC(C(N)=O)CC1,-8.56
16,N#CC1(c2ccccc2)CCCN1C(=O)c1ccc(Br)cc1 (centres unmarked),-8.79
17,CN(C)CCSc1nc(-c2ccccc2)nc2c1CCCC2,-51.3
18,Cc1cc(NC(=O)CSc2nnc(Cn3c(=O)sc4ccccc43)n2-c2ccccc2C)no1,2.54
19,Cc1nc2c(Br)c3nc(C(F)(F)F)[nH]c3c(Br)c2[nH]1,-4.86
20,COc1ccc(OC)c(NC(=O)COC(=O)c2ccc(OC)c(S(=O)(=O)N3CCCC3)c2)c1,16.9
21,CC(C)CNC(=O)c1ccccc1NC(=O)CCSc1ccccc1,-17.6
22,Cc1cc(C(=O)NNC(=O)c2cccs2)c(C)o1,7.06
23,O=C(Cn1cc2c(n1)CCCC2)NCCCN1CCN(c2ccccc2F)CC1,-31.1
